Measured values from PubChem BioAssay.

Experiments:
[1] = molecular target: Tumor necrosis factor receptor superfamily member 10B (Homo sapiens) (UniProt O14763); assay: caspase-8 TRAIL sensitization, hit retest, confirmation, cell-based, NB7+caspase-8, with/without TRAIL, luminescence panel (AID 651596); settings: NB7 neuroblastoma + caspase-8, TRAIL sensitization, luminescence viability, with TRAIL, mean of runs, at 10 µM, stronger effect = higher value
[2] = as above; settings: NB7 neuroblastoma + caspase-8, without TRAIL, luminescence viability, without TRAIL, mean of runs, at 10 µM

Chain of Tumor necrosis factor receptor superfamily member 10B (Homo sapiens) (O14763 whole entry, looked up): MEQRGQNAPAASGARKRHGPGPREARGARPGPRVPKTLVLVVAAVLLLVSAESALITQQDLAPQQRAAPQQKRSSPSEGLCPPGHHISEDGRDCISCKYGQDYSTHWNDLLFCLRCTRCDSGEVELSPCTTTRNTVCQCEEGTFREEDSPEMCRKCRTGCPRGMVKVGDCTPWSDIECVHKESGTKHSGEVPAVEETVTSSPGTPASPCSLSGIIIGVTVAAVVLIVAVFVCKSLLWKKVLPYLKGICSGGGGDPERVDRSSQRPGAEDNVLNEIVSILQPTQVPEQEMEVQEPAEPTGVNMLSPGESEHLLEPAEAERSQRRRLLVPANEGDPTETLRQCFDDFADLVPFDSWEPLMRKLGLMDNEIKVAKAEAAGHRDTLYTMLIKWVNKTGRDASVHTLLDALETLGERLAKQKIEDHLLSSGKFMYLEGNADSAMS

| Compound | activity [1] | activity [2] |
| --- | --- | --- |
| COC(=O)CSc1nnc(NC(=O)/C=C\c2ccc3c(c2)OCO3)s1 | 49.5% | 66.2% |
| CCN1CCN(Cc2ccc(NC(=O)c3cc(NC(=O)c4cncc(-c5ccc(C#N)cc5)c4)cc(OC)c3)cc2C(F)(F)F)CC1 | 58% | 98.7% |
| O=C(Nc1ccccn1)c1ccc2c(=O)n3c(nc2c1)CCCCC3 | 50.4% | 62.5% |
| COc1ccccc1NC(CC(=O)c1ccccc1)C(=O)OCC(=O)c1ccc(C)cc1 (centres undefined) | 65% | 69% |
| Brc1ccc(-c2ccc(/C=N/Nc3nc4ccccc4[nH]3)o2)cc1 | 51.5% | 42.5% |
| C/C(=N\Nc1nc2ccccc2[nH]1)c1ccc(N2CCOCC2)cc1 | 80.9% | 74.9% |
| COc1ccc(/C=C/C(=O)c2ccc([N+](=O)[O-])o2)cc1 | 35.2% | 80.8% |
| OCC1OC(n2ccc3c2ncn2ncnc32)C(O)C1O (centres undefined) | 93.8% | 95.3% |
| CCS(=O)(=O)c1ncc(Cl)c(C(=O)Nc2ccc(S(=O)(=O)N3CCC(C)CC3)cc2)n1 | 95.2% | 98.8% |
| CCOc1ccc2nc(NC(=O)c3ccc(C)o3)sc2c1 | 61.1% | 52.9% |
| COc1ccc(-c2nn(-c3ccccc3)cc2/C=N/NC(=O)c2ccc(Br)o2)cc1 | 79.5% | 32.3% |
| CCCCC[C@@H](C)N1C[C@H](COCc2ccccc2)Oc2cc(N3CC[C@@H](N(C)C)C3)ccc2S1(=O)=O | 13% | 43.6% |
| Cc1ccc(-c2nn(CC(=O)NCc3cc(-c4nn(C)c(=O)c5ccccc45)ccc3C)c(=O)c3ccccc23)cc1 | 90.9% | 35.5% |
| CC(C)N(Cc1ccccc1)C(=O)COC(=O)c1cnc(Cl)c(Cl)c1 | 81.2% | 72% |
| C#Cc1ccccc1OCCCN1CCC(C(O)(c2ccccc2)c2ccccc2)CC1 | 97.2% | 94.2% |
| COc1ccccc1C=C1CCc2ccccc2C1=O | 78.4% | 74.3% |
| Cc1cc(C)c2c(c1)/C(=C/C(=O)c1ccc(Br)s1)C(=O)N2 | 91.8% | 98% |
| O=C(Nc1nc2c(F)cc(F)cc2s1)c1ccccn1 | 61.9% | 64.5% |
| CN(C)S(=O)(=O)c1ccc(-c2csc(N/N=C/c3ccco3)n2)cc1 | 81% | 77.8% |
| CCc1sc(C(=O)N2CCc3ccccc32)cc1C | 46.1% | 44.7% |
| N=c1n(CC(=O)c2ccc(Br)s2)c2ccccc2n1Cc1ccccc1 | 20.9% | 20.6% |
| O=C(/C=C/c1ccc(F)cc1)NC(=S)Nc1ccccc1C(=O)NC1CCCCC1 | -1.65% | -0.275% |
| NC(=S)NN=C1c2ccccc2-c2c(F)c(F)c(F)c(F)c21 | 72.1% | 71.4% |
| Cc1cccc(-n2ncc3c(N4CCCC4)ncnc32)c1 | 75.4% | 73.6% |
| Cc1cc(NC2CCCC2)n2ncc(-c3ccccc3)c2n1 | 69.1% | 69.1% |
| CCOc1ccc(-c2cc(C(=O)N/N=C(\C)c3cccnc3)c3ccccc3n2)cc1 | 74% | 69.6% |
| CCc1n[n+](CC(=O)c2ccccc2)c(N)s1 | 44.6% | 35.9% |
